Results filed as inconclusive are left out. Entries that show only a call come without a potency. Unmarked numbers belong to inactive results. The source made the active and inactive calls. Calls come from the whole dose curve; tested in HEK293 reporter line.
Potency is the fitted concentration of half-maximal effect.

A short description of this test: qHTS for Inhibitors of the Functional Ribonucleoprotein Complex (vRNP) of Lassa (LASV) Arenavirus: LASV Primary Screen - GLuc reporter signal (AID 1347082). Note: nearly all actives have a fitted effect of over 60% in size. The conditions noted are these: LASV minigenome vRNP, Gaussia luciferase reporter; series mostly up to 57.5 µM; activity change, negative = inhibition: at the top concentration. For orientation: In qHTS, concentration-response curves come from the screen itself.
With `Cc1ccc(C)c(OCCCC(C)(C)C(=O)O)c1`, the Potency result was “inactive”.

For `C[n+]1ccccc1/C=N/O`, the “activity change, negative = inhibition” value was -31.8%.

For `CO[C@]12CC[C@@]3(C[C@@H]1[C@](C)(O)C(C)(C)C)[C@@H]1Cc4ccc(O)c5c4[C@@]3(CCN1CC1CC1)[C@H]2O5`, the “activity change, negative = inhibition” value was -11% [at 115 µM].

For `CCc1ccc(CCOc2ccc(CC3SC(=O)NC3=O)cc2)nc1` (configuration not stated), the Potency entry was “inactive”.

Take `CCn1cc(C(=O)O)c(=O)c2ccc(C)nc21`: the Potency entry is “inactive”.

For `C[C@H]1c2cccc(O)c2C(O)=C2C(=O)[C@]3(O)C(O)=C(C(N)=O)C(=O)[C@@H](N(C)C)[C@@H]3[C@@H](O)[C@@H]21`, the Potency entry was “inactive”.

Take `CC(S)C(=O)NCC(=O)O` (configuration not stated): the “activity change, negative = inhibition” value was 1%.

For `Cc1cn([C@H]2C[C@H](N=[N+]=[N-])[C@@H](CO)O2)c(=O)[nH]c1=O`, the Potency result is “inactive”.

For `CN(CCOc1ccc(CC2SC(=O)NC2=O)cc1)c1ccccn1` (configuration not stated), the Potency entry was “inactive”.

Take `Cc1ccc(S(=O)(=O)NC(=O)NN2CCCCCC2)cc1`: the Potency entry is “inactive”.

For the compound `CCCCS(=O)(=O)N[C@@H](Cc1ccc(OCCCCC2CCNCC2)cc1)C(=O)O`, the “activity change, negative = inhibition” value is 9.6%.

With `CO[C@@]12[C@H](COC(N)=O)C3=C(C(=O)C(C)=C(N)C3=O)N1C[C@@H]1N[C@@H]12`, the “activity change, negative = inhibition” value was -29.4%.

Consider `COc1cc2c(c(OC)c1OC)-c1ccc(OC)c(=O)cc1[C@@H](NC(C)=O)CC2`, for which the Potency entry was “inactive”.

Consider `CC1=C(C(=O)O)N2C(=O)[C@@H](NC(=O)[C@H](N)c3ccccc3)[C@H]2SC1`, for which the “activity change, negative = inhibition” value is -0.818%.

For the compound `Oc1ccc(C2CNCCc3c2cc(O)c(O)c3Cl)cc1` (configuration not stated), the Potency result was “inactive”.

Turning to `c1cnc2cc3c(cc2n1)C1CNCC3C1`, the “activity change, negative = inhibition” value is 0.584%.

With `C[N+]1(C)CCC(OC(=O)C(O)(c2ccccc2)C2CCCC2)C1` (configuration not stated), the “activity change, negative = inhibition” value was -2.12%.

`CCCN[C@H]1CCc2nc(N)sc2C1`: the Potency result is “inactive”.

Take `CC1(CN2CCC(n3c(=O)[nH]c4ccccc43)CC2)OCc2ccccc2-n2cccc21` (configuration not stated): the “activity change, negative = inhibition” value was -33.8%.

Regarding `CC(=O)Nc1nnc(S(N)(=O)=O)s1`, the Potency entry was “inactive”.

On to `CN1CCN(CCCN2c3ccccc3Sc3ccc(Cl)cc32)CC1`, for which the Potency result is “inactive”.

As for `CC(C)c1c(C(=O)Nc2ccccc2)c(-c2ccccc2)c(-c2ccc(F)cc2)n1CC[C@@H](O)C[C@@H](O)CC(=O)O`, the “activity change, negative = inhibition” value was 2.59%.

As for `O=C(NCCN1CCOCC1)c1ccc(Cl)cc1`, the Potency entry is “inactive”.

As for `C[C@]12CC[C@@H]3c4ccc(O)cc4C[C@@H](CCCCCCCCCS(=O)CCCC(F)(F)C(F)(F)F)[C@H]3[C@@H]1CC[C@@H]2O` (some centres not stated), the Potency result is “inactive”.

`O=C1OCCN1/N=C/c1ccc([N+](=O)[O-])o1`: the “activity change, negative = inhibition” value is -19.8%.

For `CN(C)CCc1c[nH]c2ccc(C[C@H]3COC(=O)N3)cc12`, the Potency entry was “inactive”.

For `Cc1ccc(NC(=O)c2ccc(CN3CCN(C)CC3)cc2)cc1Nc1nccc(-c2cccnc2)n1`, the “activity change, negative = inhibition” value is -31.6%.

Consider `NC12CC3CC(CC(C3)C1)C2`, for which the Potency entry is “inactive”.

For the compound `CCN(CC)C(=S)SSC(=S)N(CC)CC`, the Potency is 193 nM (active).

Take `O=C1C(=O)c2ccccc2C(O)=C1C1CCC(c2ccc(Cl)cc2)CC1` (configuration not stated): the “activity change, negative = inhibition” value is 3.53%.

As for `NS(=O)(=O)c1cc2c(cc1Cl)NC=NS2(=O)=O`, the Potency entry was “inactive”.

In the case of `C=C(CC)C(=O)c1ccc(OCC(=O)O)c(Cl)c1Cl`, the “activity change, negative = inhibition” value was -13.7%.

Consider `COCCCOc1cc(C[C@@H](C[C@H](N)[C@@H](O)C[C@H](C(=O)NCC(C)(C)C(N)=O)C(C)C)C(C)C)ccc1OC`, for which the Potency entry was “inactive”.

On to `O=C1[C@H](CC[C@H](O)c2ccc(F)cc2)[C@@H](c2ccc(O)cc2)N1c1ccc(F)cc1`, for which the “activity change, negative = inhibition” value was -1.88%.

On to `CN(C)CCCN1c2ccccc2Sc2ccc(Cl)cc21`, for which the Potency result is “inactive”.

For the compound `CCN(CC)CCNC(=O)c1cc(Cl)c(N)cc1OC`, the Potency result was “inactive”.

On to `CC(C)NC[C@@H](O)COc1ccc(CC(N)=O)cc1`, for which the “activity change, negative = inhibition” value was 1.09%.

These data come from PubChem BioAssay (NCATS).
